Experimental data taken from PubChem BioAssay (EPA / NIEHS).
Records with an inconclusive call do not appear. Calls of active or inactive are those of the source. How the source made its calls, unless noted: active means hit-call score of the fitted dose curve at least 0.9, where 1 is the maximum; inconclusive means response in the unintended direction; inactive means score below 0.9.

Columns and labels:
[1] = target: Estrogen receptor (Homo sapiens) (UniProt P03372); experiment: OT_ERa_GFPERaERE_0480: Odyssey Thera (OT) 8-hour HeLa Transcription Induction Assay for Estrogen Receptor (AID 2283381; active means hit-call score of the fitted dose curve at least 0.9, where 1 is the maximum; inactive means score below 0.9)
Method in brief: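 Cells (HeLa) receive compound; after 8 h, reporter fluorescence is imaged and quantified by high-content analysis. Gain-of-signal relative to DMSO gives the endpoint.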

[2] = target: Estrogen receptor (Homo sapiens) (UniProt P03372); experiment: OT_ERa_GFPERaERE_0120: Odyssey Thera (OT) 2-hour HeLa Transcription Induction Assay for Estrogen Receptor (AID 2283382)
Method in brief: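 Measures ESR1 pathway reporter gain-of-signal in HeLa cells after a 2-hour treatment, detected as fluorescent protein induction by microscopy, DMSO as baseline.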

[3] = target: Bile acid receptor (Homo sapiens) (UniProt Q96RI1); experiment: OT_FXR_FXRSRC1_1440: Odyssey Thera (OT) 24-hour HEK293T Protein-Complementation Assay for Farnesoid X receptor/SRC-1 Co-activator (AID 2283384)
Method in brief: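 Cell-based binding reporter: interaction of FXR with SRC-1 brings reporter fragments together, giving a fluorescence signal read 24 h after dosing of HEK293T cells.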

[4] = target: Retinoic acid receptor RXR-alpha (Homo sapiens) (UniProt P19793); experiment: OT_NURR1_NURR1RXRa_1440: Odyssey Thera (OT) 24-hour HEK293T Protein Complementation Assay for Nurr1/retinoid X receptor (RXR) (AID 2283386)
Method in brief: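 Measured as fluorescence from a reconstituted split reporter, this 24 h HEK293T complementation assay scores compound-induced gain of Nurr1/RXRα association relative to DMSO.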

[5] = target: Peroxisome proliferator-activated receptor gamma (Homo sapiens) (UniProt P37231); experiment: OT_PPARg_PPARgSRC1_0480: Odyssey Thera (OT) 8-hour Protein-Complementation Assay for Peroxisome Proliferator-activated Receptor Gamma / SRC-1 Co-activator (AID 2283387);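 further: nuclear to cytoplasmic split Venus YFP fluorescence ratio reporting PPARg SRC-1 interaction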
Method in brief: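 HEK293T transiently transfected with PPARg and SRC-1 fused to Venus YFP fragments, compounds 8 h at 37C. Fixed, Draq5-stained cells imaged; nuclear/cytoplasmic 488 nm fluorescence ratio over at least 350 cells per image; gain fitted versus DMSO.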

[6] = target: mouse Estrogen Receptor alpha (Era), Esr1 (gene 13982) (UniProt P19785); experiment: NVS_NR_mERa: NovaScreen (NVS) Nuclear Receptor Binding Assay for mouse Estrogen Receptor alpha (Era) (AID 2283378);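 further: hit means loss of bound radioligand signal relative to DMSO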
Method in brief: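 Filter radiodetection of radioligand displacement from extracted receptor protein, measured 18 h post-dose. Single 25 uM concentration in duplicate initially, with concentration-series follow-up. Binding loss fitted relative to DMSO.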

[7] = target: Estrogen receptor beta (Homo sapiens) (UniProt Q92731); experiment: OT_ER_ERbERb_1440: Odyssey Thera (OT) 24-hour HEK293T Protein-Complementation Assay for Estrogen Receptor-beta/-beta Homodimer (AID 2283380);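 further: scored as signal increase over DMSO baseline for both agonists and antagonists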
Method in brief: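 HEK293T cells stably expressing ER beta LBD (aa 310-547) homodimer fragment-complementation reporter, dosed 24 h. Cells formaldehyde-fixed, Draq5-stained; gain in nuclear (agonist) or nuclear plus cytoplasmic (antagonist) fluorescence versus DMSO read by laser scanning cytometry.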

[8] = target: Bile acid receptor (Homo sapiens) (UniProt Q96RI1); experiment: OT_FXR_FXRSRC1_0480: Odyssey Thera (OT) 8-hour HEK293T Protein-Complementation Assay for Farnesoid X receptor/SRC-1 Co-activator (AID 2283383)
Method in brief: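 Co-activator recruitment to FXR was measured in living HEK293T cells, where interaction of the two fused partners restored an active fluorescent reporter. Signal gain after 8 h treatment was referenced to DMSO.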

[9] = target: Retinoic acid receptor RXR-alpha (Homo sapiens) (UniProt P19793); experiment: OT_NURR1_NURR1RXRa_0480: Odyssey Thera (OT) 8-hour HEK293T Protein Complementation Assay for Nurr1/retinoid X receptor (RXR) (AID 2283385)
Method in brief: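 Compounds are applied to HEK293T cells carrying Nurr1 and RXRα linked to reporter fragments. After 8 h, fluorescence intensity reports heterodimer formation, with DMSO as baseline.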

[10] = target: Agonist Androgen Response Element (ARE), AR (gene 367) (UniProt P10275); experiment: OT_AR_ARELUC_AG_1440: Odyssey Thera (OT) 24-hour CHO-K1 Luciferase Assay for Agonist Androgen Response Element (ARE) (AID 2283379)
Method in brief: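 CHO-K1 cells carrying an ARE-driven luciferase reporter were exposed to compounds for 24 h. Luminescence was then read after adding a D-luciferin/ATP mix, and activity was scored as a gain in signal over DMSO vehicle.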

Measured: AC50

Chain of Bile acid receptor (Homo sapiens) (Q96RI1 whole entry, looked up, the tested form may be a part): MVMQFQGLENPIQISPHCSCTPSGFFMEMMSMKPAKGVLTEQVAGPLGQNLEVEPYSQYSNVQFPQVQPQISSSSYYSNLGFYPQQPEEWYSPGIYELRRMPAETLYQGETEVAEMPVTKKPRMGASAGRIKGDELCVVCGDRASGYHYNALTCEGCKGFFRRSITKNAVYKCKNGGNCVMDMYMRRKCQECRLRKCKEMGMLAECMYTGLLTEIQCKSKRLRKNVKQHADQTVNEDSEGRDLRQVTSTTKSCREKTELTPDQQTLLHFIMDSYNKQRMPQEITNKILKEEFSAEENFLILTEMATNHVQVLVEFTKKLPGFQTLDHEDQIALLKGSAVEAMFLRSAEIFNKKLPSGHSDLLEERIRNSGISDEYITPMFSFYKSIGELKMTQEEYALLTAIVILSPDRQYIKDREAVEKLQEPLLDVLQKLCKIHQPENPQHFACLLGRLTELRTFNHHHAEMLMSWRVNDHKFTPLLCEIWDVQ
Chain of Peroxisome proliferator-activated receptor gamma (Homo sapiens) (P37231 whole entry, looked up, the tested form may be a part): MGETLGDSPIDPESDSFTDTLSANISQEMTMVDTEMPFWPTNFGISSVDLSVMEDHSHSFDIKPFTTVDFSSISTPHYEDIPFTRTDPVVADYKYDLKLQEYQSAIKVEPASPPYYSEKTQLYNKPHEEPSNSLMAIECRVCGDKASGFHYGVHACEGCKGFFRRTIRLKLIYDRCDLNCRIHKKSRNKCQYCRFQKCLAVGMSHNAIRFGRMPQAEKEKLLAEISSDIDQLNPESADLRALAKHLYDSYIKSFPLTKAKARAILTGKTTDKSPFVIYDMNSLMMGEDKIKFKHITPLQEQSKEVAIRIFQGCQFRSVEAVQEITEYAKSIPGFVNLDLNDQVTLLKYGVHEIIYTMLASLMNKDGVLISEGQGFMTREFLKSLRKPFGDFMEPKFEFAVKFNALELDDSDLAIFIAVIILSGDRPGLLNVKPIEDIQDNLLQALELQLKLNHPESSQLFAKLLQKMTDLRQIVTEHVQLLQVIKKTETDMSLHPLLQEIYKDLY
Chain of Estrogen receptor beta (Homo sapiens) (Q92731 whole entry, looked up, the tested form may be a part): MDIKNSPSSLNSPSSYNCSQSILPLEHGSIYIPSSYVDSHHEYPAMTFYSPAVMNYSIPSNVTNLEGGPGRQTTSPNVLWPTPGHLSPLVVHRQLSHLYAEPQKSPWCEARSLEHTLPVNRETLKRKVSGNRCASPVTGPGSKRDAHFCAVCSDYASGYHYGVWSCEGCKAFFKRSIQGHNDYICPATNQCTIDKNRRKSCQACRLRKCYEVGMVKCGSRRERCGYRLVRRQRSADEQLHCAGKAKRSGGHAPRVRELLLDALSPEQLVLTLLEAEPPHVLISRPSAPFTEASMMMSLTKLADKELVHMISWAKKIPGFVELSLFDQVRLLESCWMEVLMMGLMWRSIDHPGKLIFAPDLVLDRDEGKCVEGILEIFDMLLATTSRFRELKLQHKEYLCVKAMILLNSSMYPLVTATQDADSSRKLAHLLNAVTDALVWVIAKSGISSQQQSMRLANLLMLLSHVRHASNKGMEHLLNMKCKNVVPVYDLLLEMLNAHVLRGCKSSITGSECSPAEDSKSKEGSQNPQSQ
Chain of Retinoic acid receptor RXR-alpha (Homo sapiens) (P19793 whole entry, looked up, the tested form may be a part): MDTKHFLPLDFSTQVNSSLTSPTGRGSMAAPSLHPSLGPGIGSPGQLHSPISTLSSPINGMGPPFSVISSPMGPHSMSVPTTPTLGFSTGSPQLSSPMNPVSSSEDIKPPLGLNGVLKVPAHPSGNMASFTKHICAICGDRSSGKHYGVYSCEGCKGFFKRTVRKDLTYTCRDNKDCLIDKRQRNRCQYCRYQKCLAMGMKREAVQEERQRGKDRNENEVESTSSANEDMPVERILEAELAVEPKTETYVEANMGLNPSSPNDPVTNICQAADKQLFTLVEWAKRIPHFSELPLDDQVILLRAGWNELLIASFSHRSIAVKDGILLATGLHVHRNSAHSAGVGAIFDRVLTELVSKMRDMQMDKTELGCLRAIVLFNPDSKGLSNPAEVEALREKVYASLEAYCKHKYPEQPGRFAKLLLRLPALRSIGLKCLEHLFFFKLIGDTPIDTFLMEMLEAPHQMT
Chain of Agonist Androgen Response Element (ARE), AR (gene 367) (P10275 whole entry, looked up): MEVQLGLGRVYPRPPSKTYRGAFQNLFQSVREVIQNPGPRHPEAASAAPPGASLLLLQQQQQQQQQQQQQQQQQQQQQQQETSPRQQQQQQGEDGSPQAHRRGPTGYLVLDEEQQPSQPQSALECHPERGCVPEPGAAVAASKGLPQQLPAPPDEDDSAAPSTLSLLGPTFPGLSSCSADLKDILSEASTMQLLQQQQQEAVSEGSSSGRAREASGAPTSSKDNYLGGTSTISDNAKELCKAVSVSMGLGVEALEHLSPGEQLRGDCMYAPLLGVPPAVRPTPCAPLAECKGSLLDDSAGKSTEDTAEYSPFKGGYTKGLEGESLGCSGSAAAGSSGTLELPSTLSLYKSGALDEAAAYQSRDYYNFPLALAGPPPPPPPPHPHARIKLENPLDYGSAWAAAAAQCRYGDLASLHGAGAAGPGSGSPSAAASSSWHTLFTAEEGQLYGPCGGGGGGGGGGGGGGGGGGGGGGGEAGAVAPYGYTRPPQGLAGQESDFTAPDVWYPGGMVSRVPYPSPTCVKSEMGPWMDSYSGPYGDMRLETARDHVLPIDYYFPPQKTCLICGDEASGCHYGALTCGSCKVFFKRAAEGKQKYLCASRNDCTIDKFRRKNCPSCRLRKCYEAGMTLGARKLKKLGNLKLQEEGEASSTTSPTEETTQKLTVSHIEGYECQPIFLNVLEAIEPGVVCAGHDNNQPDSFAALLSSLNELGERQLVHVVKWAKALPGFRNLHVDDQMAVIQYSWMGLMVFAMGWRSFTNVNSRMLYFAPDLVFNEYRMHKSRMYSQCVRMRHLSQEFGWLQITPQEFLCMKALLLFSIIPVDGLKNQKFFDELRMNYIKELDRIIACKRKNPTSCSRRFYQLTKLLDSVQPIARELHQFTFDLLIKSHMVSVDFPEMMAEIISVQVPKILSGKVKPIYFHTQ
Chain of Estrogen receptor (Homo sapiens) (P03372 whole entry, looked up): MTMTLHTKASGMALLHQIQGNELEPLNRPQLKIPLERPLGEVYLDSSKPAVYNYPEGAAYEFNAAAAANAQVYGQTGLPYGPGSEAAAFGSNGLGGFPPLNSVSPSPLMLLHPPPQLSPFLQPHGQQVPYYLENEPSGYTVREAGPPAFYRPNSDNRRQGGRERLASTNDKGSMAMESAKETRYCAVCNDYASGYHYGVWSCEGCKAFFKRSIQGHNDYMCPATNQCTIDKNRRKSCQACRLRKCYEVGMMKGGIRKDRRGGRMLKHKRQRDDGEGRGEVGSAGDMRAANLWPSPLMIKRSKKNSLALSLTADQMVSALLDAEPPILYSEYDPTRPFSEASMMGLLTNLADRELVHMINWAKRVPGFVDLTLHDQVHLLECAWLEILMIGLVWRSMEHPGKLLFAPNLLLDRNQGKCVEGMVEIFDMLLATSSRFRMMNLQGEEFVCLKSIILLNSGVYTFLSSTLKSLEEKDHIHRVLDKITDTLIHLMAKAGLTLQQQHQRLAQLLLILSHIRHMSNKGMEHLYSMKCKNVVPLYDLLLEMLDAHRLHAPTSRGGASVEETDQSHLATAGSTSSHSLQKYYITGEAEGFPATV
Chain of mouse Estrogen Receptor alpha (Era), Esr1 (gene 13982) (P19785 whole entry, looked up): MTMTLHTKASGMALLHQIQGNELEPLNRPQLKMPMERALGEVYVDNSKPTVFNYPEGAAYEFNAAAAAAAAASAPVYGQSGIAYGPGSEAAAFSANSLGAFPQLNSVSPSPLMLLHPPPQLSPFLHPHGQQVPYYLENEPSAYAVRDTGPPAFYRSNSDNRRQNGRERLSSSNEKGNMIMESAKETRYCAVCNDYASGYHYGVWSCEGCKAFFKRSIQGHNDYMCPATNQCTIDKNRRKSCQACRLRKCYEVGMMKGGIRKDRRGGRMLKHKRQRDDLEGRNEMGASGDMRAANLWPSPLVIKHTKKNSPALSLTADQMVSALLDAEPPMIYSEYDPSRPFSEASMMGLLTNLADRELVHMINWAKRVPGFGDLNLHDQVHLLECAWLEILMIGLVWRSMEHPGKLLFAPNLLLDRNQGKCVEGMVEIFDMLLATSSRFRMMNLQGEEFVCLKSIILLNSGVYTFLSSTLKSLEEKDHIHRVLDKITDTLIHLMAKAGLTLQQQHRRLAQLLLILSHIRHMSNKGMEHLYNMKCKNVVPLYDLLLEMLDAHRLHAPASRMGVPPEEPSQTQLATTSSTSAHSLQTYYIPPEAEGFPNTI

N#Cc1ccccc1O
inactive: [1] | [2] | [3] | [4] | [5]

CC(C)(C)c1cc(CCC(=O)OCC(COC(=O)CCc2cc(C(C)(C)C)c(O)c(C(C)(C)C)c2)(COC(=O)CCc2cc(C(C)(C)C)c(O)c(C(C)(C)C)c2)COC(=O)CCc2cc(C(C)(C)C)c(O)c(C(C)(C)C)c2)cc(C(C)(C)C)c1O
inactive: [6] | [7] | [1] | [2] | [8] | [3] | [9] | [4]

CCC(Cc1c(I)cc(I)c(N)c1I)C(=O)O (stereo not given)
inactive: [6] | [1] | [2] | [8] | [3] | [9] | [5]

CC(C)Nc1ccc(NC(C)C)c2c1C(=O)c1ccccc1C2=O
active: [7] 19.1 µM | [3] 18.2 µM
inactive: [2] | [9] | [4] | [5]

O=C(c1ccccc1)c1ccc(O)cc1O
inactive: [8] | [3] | [9] | [5]
active: [6] 1.22 µM | [1] 8.62 µM | [2] 6.29 µM

COCCOCCC[Si](C)(O[Si](C)(C)C)O[Si](C)(C)C
inactive: [6] | [10] | [1] | [2] | [3] | [5]
active: [7] 53.3 µM | [8] 50 µM | [9] 33.2 µM | [4] 90.4 µM

CCOC(OCC)OCC
inactive: [7] | [1] | [2] | [4] | [5]

CCCCCCCC/C=C\CCCCCCCC(=O)OCC(O)CO (stereo not given)
active: [8] 70.9 µM | [9] 71.1 µM | [4] 90.1 µM
inactive: [10] | [7] | [1] | [2] | [5]

OCC1CCCO1 (stereo not given)
inactive: [10] | [7] | [1] | [2] | [8] | [5]

CCOC(=O)C1CC(=O)C(=C(O)C2CC2)C(=O)C1 (stereo not given)
inactive: [7] | [1] | [2] | [8] | [9] | [4] | [5]

C[C@]12CC[C@H]3C(=CCc4cc(O)ccc43)[C@@H]1CCC2=O
inactive: [3] | [9] | [5]
active: [10] 0.284 µM | [8] 9.93 µM

CCCCCCCCn1sc(Cl)c(Cl)c1=O
inactive: [1] | [2] | [9] | [4]
active: [6] 25 µM

CC(C)(C)c1cc(Cc2cc(C(C)(C)C)c(O)c(C(C)(C)C)c2)cc(C(C)(C)C)c1O
inactive: [7] | [1] | [2] | [8] | [4] | [5]
active: [3] 6.6 µM

CCN=C1C=CC(=C(c2ccc(N(CC)CC)cc2)c2ccc(N(CC)CC)cc2)c2ccccc21
inactive: [10] | [7] | [1] | [2] | [5]

CCCCOC(=O)C(C)O (stereo not given)
active: [2] 2.95 µM
inactive: [1] | [8] | [9] | [5]

O=C1C=CC(=O)N1c1ccccc1
inactive: [6] | [10] | [7] | [1] | [2] | [5]

CC(=O)CCC(C)C
inactive: [1] | [2] | [8] | [9] | [5]

CCc1cc(Cc2cc(CC)c(N)c(CC)c2)cc(CC)c1N
active: [8] 11.8 µM | [9] 11.5 µM
inactive: [7] | [1] | [2] | [3] | [5]

CCCCCCCCCc1ccc(OCCO)cc1
active: [10] 0.238 µM | [7] 4.63 µM | [8] 4.7 µM | [3] 28.8 µM | [4] 32.9 µM
inactive: [6] | [1] | [2] | [9] | [5]

Cc1ccc([N+](=O)[O-])c(C)c1
inactive: [1] | [2] | [3] | [9] | [5]

CCCCOC(=O)[C@H](C)O
inactive: [1] | [2] | [9] | [4] | [5]

Cc1ccc(O)c(-n2nc3ccccc3n2)c1
inactive: [7] | [1] | [2] | [3] | [9] | [4] | [5]
active: [6] 6.65 µM | [8] 50 µM

F[Si-2](F)(F)(F)(F)F
inactive: [10] | [7] | [1] | [2] | [8] | [4] | [5]

CCCCCCCCCCCCCC[P+](CCCC)(CCCC)CCCC
active: [1] 10.4 µM | [2] 12.2 µM
inactive: [6] | [10] | [7] | [5]

CC(C)OC=O
inactive: [1] | [2] | [8] | [3] | [9] | [4] | [5]

CCCCC(CC)COC(=O)c1ccc(N(C)C)cc1 (stereo not given)
inactive: [7] | [1] | [2] | [5]
active: [8] 32.7 µM | [3] 50 µM | [9] 77.7 µM | [4] 76 µM

CCN=c1cc2oc3cc(NCC)c(C)cc3c(-c3ccccc3C(=O)OCC)c-2cc1C
active: [6] 25 µM | [7] 76.4 µM | [8] 1.36 µM | [9] 0.603 µM | [4] 0.769 µM
inactive: [10] | [1] | [2] | [3] | [5]

CCCCCCCCCCCCC[N+](C)(C)Cc1ccccc1
active: [6] 8.86 µM | [2] 18.1 µM
inactive: [10] | [7] | [1] | [5]

CCCCCCCC/C=C\CCCCCCCC(=O)N(C)CC(=O)O
active: [8] 72.6 µM
inactive: [6] | [7] | [1] | [2] | [3] | [9] | [5]
